Values joined by “and” are separate entries in the source; they are usually repeats but may differ in a detail not shown here. Identical values can stand only once. This is part of a sample that, as a whole, favours compounds with a hit. Of some 83,000 tested, about 20% had one in any assay.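 Assay: single dose, 48 h. Readout: percent growth (0 = no net growth; negative = cell death). Active: <10.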 Unmarked numbers belong to inactive results. Active and inactive are the calls of the source.

The first assay relates to HS 578T breast. Put plainly: NCI-60 one-dose screen, 48 h (100 = growth as untreated, 0 = no growth, -100 = all killed). As to conditions: 10 µM unless noted.
For the molecule `CS(=O)(=O)Nc1cc(-c2ccc3ncnc(Nc4ccc(F)c(Cl)c4)c3c2)cnc1Cl`, the growth was -11.5% (active).
With `Cc1cnc(C(=O)NNc2nc3sc4c(c3c(=O)[nH]2)C(C)CCC4)cn1` (stereo not given), the growth was 46.8%.
For `Cn1cc2c(=O)nc3c(-c4nc5ccccc5[nH]4)n[nH]n3c2n1`, the growth is 93.5%.
For the molecule `Cc1ccc(-c2nc3nc(-c4ccc(F)cc4)nc(N4CCCNCC4)c3o2)cc1`, the growth was -75.9% (active).
The same measure, in the same setting: the result for `COc1ccc2c(c1)c(-c1nc(-c3c[nH]c4c(Cl)nccc34)cs1)cn2C` reads 87.6%; that for `Cc1nc2sc(C(=O)Nc3cccc4ncccc34)c(N)c2cc1C(C)O` (stereo not given), 63.6%; that for `N=C(N)c1ccc(-c2ccc(-c3ccc(F)cc3)s2)nc1`, 84.2%.
With `CN(C)CCCn1c2nc(=O)[nH]c(=O)c-2nc2cc(Cl)c(Cl)cc21`, the growth was 106%.
With `Brc1ccc(/C=C(/C2=NCCN2)n2ccc3ccccc32)cc1`, the growth was 78.2%.
Regarding `CCOC(=O)c1c(-c2ccc(OC)cc2)c(C#N)c2c(C#N)c(N)nn2c1N`, the growth is 27.7%.
Take `COc1ccc(S(=O)(=O)Nc2cc(Sc3cccc4cccnc34)c(O)c3ccccc23)cc1`: the growth was 47.2%.

Another assay has as its system NCI/ADR-RES ovarian. Described as above. As to conditions: 10 µM unless noted.
For the molecule `NC1=CC(=O)c2cccnc2C1=O`, the growth is 1.37% (active).
With `Cn1c(=O)c2c(nc(Nc3cc(=O)[nH]c(=O)[nH]3)n2Cc2ccccc2)n(C)c1=O`, the growth is 99.7%.
With `O=C(c1ccc(Nc2nccc(NCCCNc3ccnc4cc(Cl)ccc34)n2)cc1)N1CCCCC1`, the growth was 92.6%.
On the same count and under the same terms, the result for `COc1c(NC=O)c2c(c([N+](=O)[O-])c1OC)C(=O)OC2` reads 117% and 108%; that for `COc1ccc(Cl)cc1Nc1nc(C(F)(F)F)ccc1C(=O)N/N=C/c1ccc(N(C)C)cc1`, 90%; that for `CC1=C2[C@@H](CC1)[C@]1(C)O[C@@](C3CC3)(C[C@H]1OC(=O)CO)[C@H]2OC(=O)/C=C/c1ccccc1`, 2.55% (active).
On the same count and under the same terms, the result for `CC/C=C\C/C=C\C[C@H](O)C/C=C1/C(=O)C=C[C@@H]1C/C=C\CCCC(=O)OC` reads 12.1%.
The same measure, in the same setting: the result for `COc1cc(Cl)cc(-c2nn(C(=O)NS(=O)(=O)c3ccc(Cl)cc3)cc2-c2ccncc2)c1` reads 84.1%; that for `C[C@@H]1O[C@@H](O[C@H]2[C@@H](OC(=O)[C@]34CCC(C)(C)C[C@H]3C3=CC[C@@H]5[C@@]6(C)C[C@H](O)[C@H](O[C@@H]7O[C@H](CO)[C@@H](O)[C@H](O)[C@H]7O)[C@@](C)(CO)[C@@H]6CC[C@@]5(C)[C@]3(C)C[C@H]4O)OC[C@@H](O)[C@@H]2O)[C@H](O)[C@H](O[C@@H]2OC[C@@H](O)[C@H](O[C@@H]3OC[C@](O)(CO)[C@H]3O[C@@H]3OC[C@@H](O)[C@H](O)[C@H]3O)[C@H]2O)[C@H]1O[C@@H]1OC[C@](O)(CO)[C@H]1O`, 80.5%; that for `Cc1c(O)c(O)cc2c3c(oc12)CC(c1ccc2c(c1)OCO2)CC3=O` (stereo not given), 90.3%.
Regarding `CN1CCN(CCCN2c3ccccc3Sc3ccc(Cl)cc32)CC1`, the growth is 69% and 83.2%.
Still for that read-out and setting: the result for `O=C(N=Nc1c(O)[nH]c2ccccc12)Nc1ccccc1Cl` reads 93%; that for `OCCN1CCN(CC/C=C2\c3ccccc3Sc3ccc(Cl)cc32)CC1`, 58.2% and 76.6%.
In the case of `COc1nc2ccc(C)cc2cc1/C=[N+](\[O-])c1ccccc1`, the growth was 81.1%.
The same measure, in the same setting: the result for `O=C(CCN1CCOCC1)Nc1cccc(-n2cc(-c3ccncc3)c(-c3ccc(Cl)c(O)c3)n2)c1` reads 21.5%.
Consider `CN1CCN(c2ccc(Nc3ncc(C(N)=O)c(NCCCNC(=O)C4CCC4)n3)cc2)CC1`, for which the growth is 105%.
In the case of `CN(C)c1ccc2nc3ccc(=O)cc-3sc2c1`, the growth is 14.7% and 46.2%.
On to `CC(=O)N1N=C(c2ccc(Nc3nc(Nc4ccc(F)cc4)nc(Nc4ccc(F)cc4)n3)cc2)CC1c1ccccc1` (stereo not given), for which the growth was 72.8%.
`C/C=C(\C)C(=O)N[C@H]1CC[C@]2(C)C3CC[C@@]4(C)C(CC[C@@H]4C(C)N(C)C)C3CCC2[C@H]1OC(C)=O` (stereo not given in full): the growth is 16.5%.
`Cc1ccc(-c2nc3nc(-c4ccc(Cl)cc4)nc(N4CCCNCC4)c3o2)cc1`: the growth was -66.9% (active).
Regarding `Nc1n[nH]c2cccc(C#Cc3cccc(NC(=O)c4ccc(N5CCOCC5)c(C(F)(F)F)c4)c3)c12`, the growth was 14.4%.
On to `O=C1C(c2c[nH]c3ccccc23)=C(c2coc3cc(Br)ccc23)C(=O)N1O`, for which the growth was 105%.
`Cc1cc(N2CCCCC2)nc(NCc2cc(Nc3ccnc4cc(Cl)ccc34)ccc2F)n1`: the growth was 6.86% (active).
`CS(=O)(=O)Nc1cc(-c2ccc3ncnc(Nc4ccc(F)c(Cl)c4)c3c2)cnc1Cl`: the growth was 34.2%.
For the molecule `Cc1cnc(C(=O)NNc2nc3sc4c(c3c(=O)[nH]2)C(C)CCC4)cn1` (stereo not given), the growth is 11.7%.
Regarding `Cn1cc2c(=O)nc3c(-c4nc5ccccc5[nH]4)n[nH]n3c2n1`, the growth is 95.1%.
Take `Cc1ccc(-c2nc3nc(-c4ccc(F)cc4)nc(N4CCCNCC4)c3o2)cc1`: the growth is -77.7% (active).
As for `COc1ccc2c(c1)c(-c1nc(-c3c[nH]c4c(Cl)nccc34)cs1)cn2C`, the growth was 95.5%.
Regarding `Cc1nc2sc(C(=O)Nc3cccc4ncccc34)c(N)c2cc1C(C)O` (stereo not given), the growth was 88%.
Take `N=C(N)c1ccc(-c2ccc(-c3ccc(F)cc3)s2)nc1`: the growth was 93.5%.
Consider `CN(C)CCCn1c2nc(=O)[nH]c(=O)c-2nc2cc(Cl)c(Cl)cc21`, for which the growth is 85.9%.
In the case of `Brc1ccc(/C=C(/C2=NCCN2)n2ccc3ccccc32)cc1`, the growth is 65.9%.
Consider `CCOC(=O)c1c(-c2ccc(OC)cc2)c(C#N)c2c(C#N)c(N)nn2c1N`, for which the growth was 17.8%.
Take `COc1ccc(S(=O)(=O)Nc2cc(Sc3cccc4cccnc34)c(O)c3ccccc23)cc1`: the growth was 11.1%.
